Assay results taken from PubChem BioAssay (NCATS).
Results filed as inconclusive are left out. Calls of active or inactive are those of the source. Unless noted, calls come from the whole dose curve; as a rule, active = well fitted curve in either direction with a large enough effect (not every such curve was filed as active); inconclusive = small, poorly fitted or top-dose-only effect, or another doubt; inactive = flat fitted curve, though single readings scatter.

How the values were obtained:
[1] = AP1 Signaling Pathway (AID 357); details: ME-180 AP-1-bla reporter, EGF-induced, beta-lactamase ratio, 5 h; at 38 µM (top of the series) unless noted; note: % is set by controls: 0 for no effect and ±100 for the full control effect
How it was run: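 ME-180 cells with beta-lactamase reporter under AP-1 response element, stimulated with EC50 EGF; compounds tested in titration series, 5 h at 37 °C. CCF4 substrate added 2.5 h at room temperature; 460/530 nm emission ratio gave %activity and AC50.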

[2] = NFAT Signaling Pathway (AID 444); details: Jurkat NFAT-bla M1, carbachol, beta-lactamase ratio, 5 h; at 38 µM (top of the series) unless noted;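 note: carbachol stimulus at about its EC50 of 1 µM final; % is set by controls: 0 for no effect and ±100 for the full control effect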
How it was run: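 Jurkat cells carrying an NFAT-driven β-lactamase reporter and co-transfected muscarinic M1 receptor were treated with compound plus carbachol (1 uM final, an EC50 level) for 5 h at 37 °C. CCF4 loading followed for 1 h at RT; 460/530 nm ratio gave %activity.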

[3] = biological target: Glucocorticoid receptor (Homo sapiens) (UniProt P04150); assay: GR-GFP Redistribution (AID 450;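 active = compounds whose dose series gives a full or clear partial fitted curve of increased nuclear translocation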; note: potency is the fitted concentration of half-maximal effect); details: U2OS GR-GFP nuclear translocation, laser cytometry, 2 h
[4] = biological target: Glucocorticoid receptor (Homo sapiens) (UniProt P04150); assay: GR-EFC Redistribution (AID 451; calls by dose curve; note: potency is the fitted concentration of half-maximal effect); details: CHO-K1 GR-EFC translocation, beta-gal luminescence, 2 h
How it was run: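 CHO-K1 cells stably expressing nuclear-localized β-gal enzyme acceptor and GR fused C-terminally to the enzyme donor fragment; ligand-driven nuclear translocation restores β-gal by complementation. Compounds titrated up to 46 uM final, 2 h at 37 °C; luminescence read.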

[5] = Stat Signaling Pathway (AID 446); details: ME-180 (cervical carcinoma) SIE beta-lactamase reporter, IL-6 stimulated, 5 h; at 38 µM (top of the series) unless noted;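 note: ME-180 cervical cancer cells given 40 pM IL-6 alongside compound; SIE-controlled beta-lactamase reporter measured as 460/530 nm FRET emission ratio; % is set by controls: 0 for no effect and ±100 for the full control effect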
How it was run: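 Emission at 460 and 530 nm (excitation 405 nm) reports SIE-controlled beta-lactamase in ME-180 cells. Cells received compound with 40 pM IL-6 for 5 hrs at 37 C; data scaled between 300 pM IL-6 and 125 nM JAK-inhibitor controls.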

[6] = biological target: Mitogen-activated protein kinase 10 (Mus musculus) (UniProt Q61831); assay: JNK3 AlphaScreen Assay (AID 530);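 note: kinase came from lysate of stimulated human HepG2 cells; signal reports phosphorylation of biotinylated GST-cJun 1-79 at Ser73 with 10 µM ATP; % is set by controls: 0 for no effect and ±100 for the full control effect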
How it was run: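 Phosphorylation of biotinylated GST-cJun(1-79) at Ser73 is measured by AlphaScreen proximity luminescence. Enzyme is JNK3 in HepG2 lysates activated with interleukin-1beta and tumor necrosis factor alpha; ATP is 10 uM final.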

Sequence of Glucocorticoid receptor (Homo sapiens) (P04150 whole entry, looked up, the tested form may be a part): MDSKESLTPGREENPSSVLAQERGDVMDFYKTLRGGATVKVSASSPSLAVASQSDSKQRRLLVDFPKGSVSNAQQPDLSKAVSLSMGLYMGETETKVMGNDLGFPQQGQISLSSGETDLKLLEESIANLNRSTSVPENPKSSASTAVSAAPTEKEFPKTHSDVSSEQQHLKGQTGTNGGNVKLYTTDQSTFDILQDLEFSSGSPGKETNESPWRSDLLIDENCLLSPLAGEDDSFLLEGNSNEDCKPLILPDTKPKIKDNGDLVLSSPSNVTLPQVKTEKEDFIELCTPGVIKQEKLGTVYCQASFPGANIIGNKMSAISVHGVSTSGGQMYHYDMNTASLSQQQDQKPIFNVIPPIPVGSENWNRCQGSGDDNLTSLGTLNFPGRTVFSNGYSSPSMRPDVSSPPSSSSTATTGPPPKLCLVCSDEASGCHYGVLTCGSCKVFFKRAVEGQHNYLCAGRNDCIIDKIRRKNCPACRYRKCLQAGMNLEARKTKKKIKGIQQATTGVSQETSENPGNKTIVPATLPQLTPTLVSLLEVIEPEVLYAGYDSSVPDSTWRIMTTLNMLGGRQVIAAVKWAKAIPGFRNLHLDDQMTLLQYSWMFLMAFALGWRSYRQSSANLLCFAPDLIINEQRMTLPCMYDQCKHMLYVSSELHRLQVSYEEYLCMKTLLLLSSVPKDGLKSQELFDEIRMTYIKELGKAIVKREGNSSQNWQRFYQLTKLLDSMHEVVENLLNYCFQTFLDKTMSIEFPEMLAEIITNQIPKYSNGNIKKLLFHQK

Cn1ccnc1
inactive: activity change, negative = inhibition [1] -6.19% | activity change, negative = inhibition [2] -1.47% | Potency [3] > 46 µM | Potency [4] > 46 µM

N=C(N)c1ccc(OCCCCCOc2ccc(C(=N)N)cc2)cc1 (tested in a mixture with another compound)
inactive: activity change, negative = inhibition [1] 5.08% | activity, negative = inhibition [5] -3.59% | Potency [3] > 46 µM | Potency [4] > 46 µM | outcome [6]

Cc1cc2c(cc1Cl)N(C(=O)Nc1ccnc3ccccc13)CC2
inactive: activity change, negative = inhibition [1] -29.6% | Potency [3] > 46 µM | Potency [4] > 46 µM | outcome [6]

O=C(O)c1cccnc1C(=O)O
inactive: activity change, negative = inhibition [1] -4.89% | activity change, negative = inhibition [2] -4.14% | outcome [6]

N[C@H](C(=O)O)c1cc(O)cc(O)c1
inactive: activity change, negative = inhibition [1] 7.53% | activity change, negative = inhibition [2] -1.35% | activity, negative = inhibition [5] 9.71% | Potency [3] > 46 µM | Potency [4] > 46 µM | outcome [6]

NC1(C(=O)O)CC1
inactive: activity change, negative = inhibition [1] 11.9% | activity change, negative = inhibition [2] -11.2% | Potency [3] > 46 µM | Potency [4] > 46 µM

O=C(O)c1ccccc1Nc1ccccc1
inactive: activity change, negative = inhibition [1] 4.51% | activity, negative = inhibition [5] -15.6% | Potency [3] > 46 µM | Potency [4] > 46 µM

O=C(OCCN1CCOCC1)C1(c2ccccc2)CCCCC1
inactive: activity change, negative = inhibition [1] -11.4% | Potency [3] > 46 µM | Potency [4] > 46 µM

NCCCCN=C(N)N
inactive: activity change, negative = inhibition [1] -8.22% | Potency [3] > 46 µM | Potency [4] > 46 µM | outcome [6]

CCSC(=N)N
inactive: activity change, negative = inhibition [1] -24.3% | activity, negative = inhibition [5] 9.06% | Potency [3] > 46 µM | Potency [4] > 46 µM | outcome [6]

N=C(N)SCCc1cnc[nH]1
inactive: activity change, negative = inhibition [1] 5.57% | activity change, negative = inhibition [2] -4.42% | Potency [3] > 46 µM | Potency [4] > 46 µM | outcome [6]

CC(=O)NNC(=O)N1Cc2ccccc2Oc2ccc(Cl)cc21
inactive: activity change, negative = inhibition [1] -8.52% | activity change, negative = inhibition [2] 13.5% | Potency [3] > 46 µM | Potency [4] > 46 µM | outcome [6]

N[C@@H](Cc1c[nH]c2ccccc12)C(=O)O
inactive: activity change, negative = inhibition [1] 4% | activity change, negative = inhibition [2] -12.3% | activity, negative = inhibition [5] -9.87% | Potency [3] > 46 µM | Potency [4] > 46 µM | outcome [6]

C[N+](C)(C)CC=O
inactive: activity change, negative = inhibition [1] 3.33% | activity, negative = inhibition [5] 17.9% | Potency [3] > 46 µM | Potency [4] > 46 µM | outcome [6]

N=C(N)SCCN
inactive: activity change, negative = inhibition [1] 3.17% | activity change, negative = inhibition [2] -0.506% | Potency [3] > 46 µM | Potency [4] > 46 µM | outcome [6]

CCn1c(=O)[nH]c2cc(Cl)c(Cl)cc21
inactive: activity change, negative = inhibition [1] 0.191% | Potency [3] > 46 µM | Potency [4] > 46 µM | outcome [6]

O=C(O)Cc1ccc(O)c(O)c1
inactive: activity change, negative = inhibition [1] -7.22% | activity change, negative = inhibition [2] 12.7% | activity, negative = inhibition [5] 18.6% | Potency [3] > 46 µM | Potency [4] > 46 µM | outcome [6]

COc1ccccc1N1CCN(CCN(C(=O)c2ccc(F)cc2)c2ccccn2)CC1
inactive: activity change, negative = inhibition [1] 1.26% | activity change, negative = inhibition [2] -0.748% | Potency [3] > 46 µM | Potency [4] > 46 µM | outcome [6]

COc1cc(CNC(=O)CCCCCCC(C)C)ccc1O
inactive: activity change, negative = inhibition [1] -1.77% | activity change, negative = inhibition [2] 7.5% | Potency [3] > 46 µM | Potency [4] > 46 µM

Cn1c(=O)c2[nH]c(-c3ccc(S(=O)(=O)O)cc3)nc2n(C)c1=O
inactive: activity change, negative = inhibition [1] 8.6% | activity change, negative = inhibition [2] 8.07% | activity, negative = inhibition [5] 18% | Potency [3] > 46 µM | Potency [4] > 46 µM | outcome [6]

Cc1ccc2c(c1)C(N1CCN(C)CC1)=Nc1cccnc1N2
inactive: activity change, negative = inhibition [1] 22.6% | activity, negative = inhibition [5] 0.822% | Potency [3] > 46 µM | Potency [4] > 46 µM | outcome [6]
